Screens from PubChem BioAssay.
aSyn 5UTR act – Activators via SNCA 5'UTR binding, MLPCN; alpha-synuclein 5'UTR reporter, activators screen; activity score, % (tested at 7.5 µM), hits read low; 300,000 compounds, 7.1% hits; AID 1814; in the data active = activity score below about -60%
A number is an active result; n = inactive. A selection follows.

SMILES	aSyn 5UTR act
O=C(O)c1nc2ccccc2nc1C(=O)O	-166
O=C(Nc1nnc(SCc2ccc(F)cc2)s1)c1ccccn1	n
COC(=O)c1sccc1NC(=O)c1ccc(OC)cc1OC	-98
CN(C)c1ccc(C2Nc3cccc4cccc(c34)N2)cc1	-94
COc1cc2c(cc1OC)CN(C(=O)c1cc3ccccc3oc1=O)CC2	-98.8
O=C(Nc1cccc(Cl)c1)OCCOc1ccccc1	-140
Cn1c(SCc2ccccc2)nnc1-c1c[nH]c2ccccc12	-107
COc1cc(NC(=O)c2c(OC)cccc2OC)ccc1NC(=O)c1cc2ccccc2o1	-205
Nc1ccccc1NC(=O)NC(=O)c1ccccc1	-169
O=C(Nc1ccccc1)OCc1cc(-c2ccccc2Cl)on1	-160
CCN(CC)c1ccc(-c2nn3c(-c4ccccc4OC)nnc3s2)cc1	n
Cc1c(-c2nc(N)nc(Nc3ccccc3)n2)oc2ccccc12	-134
O=C(/C=C/c1cccc([N+](=O)[O-])c1)Nc1ccc(Cl)cn1	-92
C(=C\c1ccccn1)/c1cccnc1	-76
COc1ccc(-n2ncc3c(N4CCN(Cc5ccccc5)CC4)ncnc32)cc1	-115
Clc1ccc(C2=NNC(=NCC3CCCO3)SC2)cc1 (configuration not stated)	-73
CCOc1ccc2nc(N3CCCC(C(=O)NCC4CCCO4)C3)sc2c1 (configuration not stated)	-145
COc1ccc2cc(-c3[nH]ncc3CN3C[C@@H]4CCC[C@H]3C4)ccc2c1	-78.2
O=C(Nc1cnn(Cc2ccc(F)cc2)c1)c1noc2c1CCCC2	-104.7
COc1ccc(-n2c(/C=C3\C(=O)N(C)c4ccccc43)nc3ccccc3c2=O)cc1	-107
O=C(/C=C/c1ccc([N+](=O)[O-])cc1)/C=C/c1ccco1	-215.2
CCCCCCOC(=O)c1ccc(N)cc1	-114
COC(=O)c1sccc1NC(=O)c1csc(C)c1	-80.2
Cc1cc(C(=O)N/N=C/c2cc(Br)cc(Br)c2OC(=O)c2ccccc2)n[nH]1	n
Cc1ccc(Oc2ncc(CN3CCOCC3)s2)cc1	-78.4
SMILES	aSyn 5UTR act
O=C(O)c1cc(N/N=C/c2ccc3c(c2)OCO3)ccc1Cl	-72.6
O=C(O)c1ccc(N/N=C/c2ccnc3ccccc23)cc1	-119.4
O=C(Cc1cccs1)Nc1nnc(-c2ccccc2)s1	-211
CC(C)COCc1ccc(O)c2ncccc12	n
Cc1cccc(-c2nc(-c3ccncc3)no2)c1	-68
COc1cccc(/C=C2\SC(N3CCCC(C)C3)=NC2=O)c1OC (configuration not stated)	-100
O=C(/C=C/c1ccccc1)/C=C/c1ccccc1	-111.6
Cc1cccc(C)c1NC(=O)/C(C#N)=C/c1ccc(-c2ccc(C(=O)O)cc2)o1	-127
CC(=O)c1cccc(NC(=O)c2cc(=O)c3ccccc3o2)c1	-62
COCCCC1CCN(C(=O)c2cc(COc3cc(C)ccc3C)on2)CC1	-180
O=C(Nc1ccc(N2CCCC2)cc1)c1cc(Cl)ccc1Cl	-241
O=C(O)c1ccc(COc2ccc3ccccc3c2)o1	-157
COc1ccccc1N1CCN(C(=O)c2c(-c3ccccc3)noc2C)CC1	-78
COc1cc(OC)c2c(=O)cc(-c3ccccc3)oc2c1	-102
Cc1cc(C)cc(C(=O)NC(=S)Nc2ccc(-c3cc4ccccc4oc3=O)cc2)c1	n
O=C(CCCN1C(=O)/C(=C/c2ccccc2Cl)SC1=S)NNC(=O)c1ccc(Cl)cc1Cl	n
O=C(CCCOc1ccccc1)N1CCCCC1	n
CN(C)CCCN(C(=O)c1cc(-c2cccs2)nc2ccccc12)c1nc2ccc(F)cc2s1	n
CCCc1nc2c(sc3nc4c(cc32)COC(C)(C)C4)c(=O)n1Cc1ccco1	-64.7
COc1ccc(CNC(=O)c2ccc(N3CCCC3=O)cc2)cc1	-71
Cn1c(=NC(=O)COc2ccccc2)sc2ccccc21	-148
CCOC(=O)c1[nH]c2ccccc2c1NC(=S)Nc1cc(C)ccc1C	-88
COc1cccc2cc(C(=O)OC3CCN(C)CC3)c(=O)oc12	-88
Clc1cccc(N/N=C/c2ccc(N3CCOCC3)cc2)c1	-183.1
CCCCCOc1ccc(CN2CCOCC2)cc1Cl	-154
SMILES	aSyn 5UTR act
COc1ccccc1C(=O)C1CCCN(C(=O)Nc2ccccc2F)C1 (configuration not stated)	-64
Cc1ccc(/C=C/C(=O)Nc2nccs2)o1	-156.8
CCc1nn2cc(-c3ccccc3)nc2s1	n
O=C(Nc1nnc(C2CCCCC2)s1)c1ccco1	-178
COc1ccc(CN=C2NN=C(c3ccccc3)CS2)cc1	-114
COc1cc(N)ccc1C(=O)O	-76.0
O=C(Cc1ccc(Cl)cc1)Nc1ccc(Br)cn1	-66.0
CSc1ccccc1NC(=S)NCc1ccc(Cl)cc1	-109.8
O=C(Nc1cccc(Cn2cccn2)c1)c1cc2c(s1)CCCC2	-139
